This is part of a sample that, as a whole, favours compounds with a hit. Of some 79,000 tested, about 15% had one in any assay. Values without a mark were called inactive. Active and inactive are the calls of the source. Cut-off read from the data, not from the text of the source: active = growth inhibition above about 70%; inactive = the rest.
Experiment: NCI Yeast Anticancer Drug Screen. Data for the wt2 strain (AID 169);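 note: 0% = growth of vehicle-treated yeast cultures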
Settings: S. cerevisiae wt2 strain growth inhibition, hits give high values
Experimental: Growth inhibition of yeast strains with defined genetic alterations is measured as a screen for potential anti-cancer activity. Selected strains with alterations in DNA damage repair or cell cycle control were exposed to compounds and growth inhibition was measured relative to vehicle treated controls. The strain used in this assay is wt2

## O=[N+]([O-])c1cc(S(=O)(=O)Nc2ccccc2)ccc1Nc1ccccc1
At 1.2 µM
  growth inhibition: -28%
At 3.7 µM
  growth inhibition: -18%
At 11.0 µM
  growth inhibition: 92% (active)
At 33.0 µM
  growth inhibition: 92% (active)
At 100.0 µM
  growth inhibition: 83% (active)

## CCCC(=O)Oc1c(C)cc([N+](=O)[O-])cc1[N+](=O)[O-]
At 1.2 µM
  growth inhibition: 2%
At 3.7 µM
  growth inhibition: 4%
At 11.0 µM
  growth inhibition: 98% (active)
At 33.0 µM
  growth inhibition: 99% (active)
At 100.0 µM
  growth inhibition: 99% (active)

## C=C1CC(CCCl)(c2ccccc2)OC1=O (stereo not given)
At 1.2 µM
  growth inhibition: -22%
At 3.7 µM
  growth inhibition: -20%
At 11.0 µM
  growth inhibition: 38%
At 33.0 µM
  growth inhibition: 95% (active)
At 100.0 µM
  growth inhibition: 95% (active)

## O=C(/C=C(/c1ccccc1)N1CCCCC1)c1ccccc1
At 1.2 µM
  growth inhibition: -1%
At 3.7 µM
  growth inhibition: 1%
At 11.0 µM
  growth inhibition: 1%
At 33.0 µM
  growth inhibition: 15%
At 100.0 µM
  growth inhibition: 95% (active)

## O=C(Nc1ccc(Cl)cc1)Nc1nnc2nc(C(C(=O)c3cccc([N+](=O)[O-])c3Cl)c3nc4nnc(NC(=O)Nc5ccc(Cl)cc5)n4[nH]c3=O)c(=O)[nH]n12
At 1.2 µM
  growth inhibition: -1%
At 3.7 µM
  growth inhibition: -2%
At 11.0 µM
  growth inhibition: -2%
At 33.0 µM
  growth inhibition: -2%
At 100.0 µM
  growth inhibition: 32%

## COc1ccc2[nH]cc([C@@H]3C4CCC(C4)[C@H]3NCc3cccc(CN[C@H]4C5CCC(C5)[C@@H]4c4c[nH]c5ccc(OC)cc45)c3)c2c1
At 1.2 µM
  growth inhibition: -41%
At 3.7 µM
  growth inhibition: -42%
At 11.0 µM
  growth inhibition: -46%
At 33.0 µM
  growth inhibition: 20%
At 100.0 µM
  growth inhibition: 99% (active)

## C[C@@](O)(/C=C/[C@H]1CC=CC(=O)O1)[C@@H](C[C@@H](O)\C=C/C=C\C=C\CO)OP(=O)(O)O
At 1.2 µM
  growth inhibition: 4%
At 3.7 µM
  growth inhibition: 19%
At 11.0 µM
  growth inhibition: 20%
At 33.0 µM
  growth inhibition: 39%
At 100.0 µM
  growth inhibition: 88% (active)

## S=C1SCN(C2CCCCC2)CN1C1CCCCC1
At 1.2 µM
  growth inhibition: -37%
At 3.7 µM
  growth inhibition: -35%
At 11.0 µM
  growth inhibition: -39%
At 33.0 µM
  growth inhibition: -22%
At 100.0 µM
  growth inhibition: 39%
